# Test results reported in PubChem BioAssay AID1259349 (Broad Institute, 2017).
# Among all 17,000 compounds or so, about 1,100 (6.5%) were called active.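 Rule for the calls: active = z-score of -3 or lower, meaning strong loss of probe binding signal; inactive = the rest.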 For the sample, actives were picked, then their nearest neighbours and some compounds at random.
# Biological target: Insulin-degrading enzyme (Homo sapiens) (UniProt P14735)
# Experiment: exo-site inhibitors of human IDE, primary screen, biochemical, fluorescence anisotropy, probe displacement (AID 1259349);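 note: His-tagged human IDE residues 42-1019 made in E. coli with 30 nM FL-6b probe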
# Conditions: purified IDE, FL-6b probe fluorescence polarization; at 20 µM; active compounds read low
# Sequence of Insulin-degrading enzyme (Homo sapiens) (P14735 42-1019 limits assumed): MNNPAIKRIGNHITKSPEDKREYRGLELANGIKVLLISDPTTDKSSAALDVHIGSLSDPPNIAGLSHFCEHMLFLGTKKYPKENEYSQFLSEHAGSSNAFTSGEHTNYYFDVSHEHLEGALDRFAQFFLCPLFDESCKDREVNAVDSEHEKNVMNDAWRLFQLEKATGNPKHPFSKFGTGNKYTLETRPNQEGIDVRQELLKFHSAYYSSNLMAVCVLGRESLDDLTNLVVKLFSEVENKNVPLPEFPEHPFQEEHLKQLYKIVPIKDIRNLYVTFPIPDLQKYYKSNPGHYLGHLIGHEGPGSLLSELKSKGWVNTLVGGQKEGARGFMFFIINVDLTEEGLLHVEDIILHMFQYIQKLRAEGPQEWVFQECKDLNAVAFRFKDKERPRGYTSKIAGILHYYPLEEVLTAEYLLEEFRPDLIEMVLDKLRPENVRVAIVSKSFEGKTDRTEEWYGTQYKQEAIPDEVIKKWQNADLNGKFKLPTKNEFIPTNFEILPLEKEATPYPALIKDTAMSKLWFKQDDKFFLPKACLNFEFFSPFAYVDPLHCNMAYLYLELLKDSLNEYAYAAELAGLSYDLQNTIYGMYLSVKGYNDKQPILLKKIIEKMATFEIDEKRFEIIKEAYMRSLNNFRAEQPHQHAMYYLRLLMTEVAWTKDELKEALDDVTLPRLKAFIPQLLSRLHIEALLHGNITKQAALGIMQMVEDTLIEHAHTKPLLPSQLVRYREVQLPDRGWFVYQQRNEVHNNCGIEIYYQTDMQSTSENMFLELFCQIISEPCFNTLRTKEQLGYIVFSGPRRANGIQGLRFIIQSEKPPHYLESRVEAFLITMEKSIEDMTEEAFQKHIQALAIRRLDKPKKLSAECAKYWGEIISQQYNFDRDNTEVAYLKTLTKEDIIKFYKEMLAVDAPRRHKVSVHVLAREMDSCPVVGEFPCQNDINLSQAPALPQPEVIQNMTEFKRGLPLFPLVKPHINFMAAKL
row,Structure (SMILES),z-score
1,O=C(Cc1ccccc1)N1CCCCN2[C@H](CO)[C@H](c3ccc(C#Cc4ccccc4)cc3)[C@H]2C1,-1.93 (inactive)
2,O=C(Cc1ccccn1)N1CCCCN2[C@H](C1)[C@H](c1ccc(-c3ccccc3F)cc1)[C@@H]2CO,-1.94 (inactive)
3,O=C(Cc1ccccn1)N1CCCCN2[C@@H](CO)[C@@H](c3ccc(C#Cc4ccccc4)cc3)[C@@H]2C1,-6.91 (active)
4,COC(=O)[C@@H]1[C@@H](CO)[C@@H]2Cn3c(ccc(-c4cccc(C(=O)N(C)C)c4)c3=O)[C@H]1N2C(=O)NC(C)C,-0.64 (inactive)
5,O=C(Cc1ccncc1)N1CCCCN2[C@@H](CO)[C@H](c3ccc(C#CC4(O)CCCC4)cc3)[C@@H]2C1,1.31 (inactive)
